Assay outcomes as filed in PubChem.
DT40 TDP1 no CPT: qHTS for Inhibitors of human tyrosyl-DNA phosphodiesterase 1 (TDP1): qHTS in cells in absence of CPT. DT40 Tdp1-/- hTDP1 cells, no CPT, ATP luminescence, 48 h. Potency, µM (highest dose often 46.2 µM), for the others: at the top dose activity change, negative = growth inhibition, hits mostly inhibitors. 15% of 420,000 active. AID 686978, 2013; note: potency is the fitted concentration of half-maximal effect; nearly all actives have a fitted effect of over 55% in size
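DT40 Tdp1-/-;hTDP1 cells, no CPT (DMSO vehicle only), 400 cells/well; compounds pin-transferred; ≥48 hr, 37 °C; CellTiter-Glo 30 min RT dark, luminescence read.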
DT40 TDP1 CPT: qHTS for Inhibitors of human tyrosyl-DNA phosphodiesterase 1 (TDP1): qHTS in cells in presence of CPT; chicken DT40 Tdp1-/-;hTDP1 cells + 20 nM CPT, ATP luminescence, 48 h; Potency, µM (series often up to 46.2 µM), for the others: top-dose activity change, negative = growth inhibition, usual class: inhibitors; 12% of 420,000 active; note: potency is the fitted concentration of half-maximal effect; nearly all actives have a fitted effect of over 55% in size
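Chicken DT40 Tdp1-/- cells stably complemented with human TDP1 were seeded at 400 cells/well in medium containing 20 nM camptothecin, exposed to pin-transferred compounds, and grown at 37 °C for at least 48 hr. Viability was read as ATP luminescence.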
IL-1B inflam inh: qHTS for Inhibitors of Inflammasome Signaling: IL-1-beta AlphaLISA Primary Screen; activity change, % at 57.5 µM; 4.7% of 360,000 active; THP-1 LPS/ATP IL-1B secretion, AlphaLISA, 16 h; stronger effect = lower value; in the data active = activity change below about -50%; inconclusive = mostly about -30% to -49%
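THP-1 cells pretreated 1 hr with compounds (up to 57.5 uM final), then stimulated with LPS (250 ng/mL final) plus ATP (1.25 mM final); secreted IL-1B measured by AlphaLISA after 16 hr, decreased signal indicating inhibition.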
HT1080 IDH1KD tx: qHTS for induction of synthetic lethality in tumor cells producing 2HG: qHTS for the HT-1080-IDH1KD cell line. HT-1080 IDH1 knockdown viability, ATP luminescence, 48 h. Potency, µM (highest dose often 46.1 µM), without a hit: at the top dose activity, negative = toxicity, hits mostly cytotoxic. 2% of 360,000 active. AID 686971, 2013;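 note: potency is the fitted concentration of half-maximal effect; 0% = DMSO wells and -100% = cell-free medium wells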
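Luminescent ATP read-out (CellTiter-Glo, 10 min at room temperature) after 48 h compound exposure at 37 °C gave viability of IDH1-knockdown HT-1080 cells. Activity was normalised to DMSO and cell-free wells, then fitted as concentration-response curves.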
HT1080NT lethal: qHTS for induction of synthetic lethality in tumor cells producing 2HG: qHTS for the HT-1080-NT fibrosarcoma cell line; 1.6% of 360,000 active; HT-1080-NT fibrosarcoma viability, CellTiter-Glo ATP luminescence, 48 h; Potency, µM (top dose mostly 46.1 µM), without a hit: at the highest dose activity, negative = less viability, actives largely listed as cytotoxic;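 note: NT is the 2HG producing partner of a matched IDH1 knockdown line; potency is the fitted concentration of half-maximal effect; 0% = DMSO-treated cells and -100% = media-only wells without cells; nearly all actives have a fitted effect of over 55% in size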
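HT-1080-NT; 750 cells/well; 5% FBS RPMI; 48 h compound, 37 degrees C; CellTiter-Glo luminescence; curve fitting and curve-class assignment.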
* hit, by the source's call; ! = not confirmed by another sample. Only some compounds are listed: those with a hit (about 19% of all), similar ones and a draw of the others. Unless noted, calls come from the whole dose curve; as a rule, active = well fitted curve in the direction sought with a large enough effect; inconclusive = small, poorly fitted or top-dose-only effect, or another doubt; inactive = no such curve, though single readings can be large; an effect the other way counts as inactive or inconclusive. Unless noted, % is set by controls: 0 for no effect and ±100 for the full control effect.

Screening Cn1nc(C2CC2)cc1NC(=O)C1(C)CCN1C(=O)Cc1ccc(-c2ccccc2)cc1 (centres undefined) returned DT40 TDP1 no CPT 21µM*, DT40 TDP1 CPT 21µM*, IL-1B inflam inh -23, HT1080 IDH1KD tx -17% and HT1080NT lethal -15%.
CCCN(CCC)CC(O)Cn1cc(/C=C/C(=O)c2ccc(C)cc2)c2ccccc21 (centres undefined) was read as DT40 TDP1 no CPT 21µM* and DT40 TDP1 CPT inconclusive.
`Cc1nc(NS(=O)(=O)c2ccccc2)sc1C(=O)NNS(=O)(=O)c1ccccc1` gave DT40 TDP1 no CPT 3%, DT40 TDP1 CPT -2%, IL-1B inflam inh 13, HT1080 IDH1KD tx -1% and HT1080NT lethal 7%.
Screening O=C(CC1NCCc2ccccc21)Nc1ccc(Oc2ccccc2)cc1 (centres undefined) returned DT40 TDP1 no CPT inconclusive, DT40 TDP1 CPT inconclusive, IL-1B inflam inh -153*, HT1080 IDH1KD tx inconclusive and HT1080NT lethal inconclusive.
COc1ccc(C(=O)Oc2cccnc2)cc1OC was read as DT40 TDP1 no CPT inconclusive, DT40 TDP1 CPT 0%, IL-1B inflam inh 44, HT1080 IDH1KD tx 10% and HT1080NT lethal 11%.
CC1(C(=O)Nc2ccc3c(c2)OCCO3)CSCC(=O)N1Cc1ccco1 (centres undefined) was read as DT40 TDP1 no CPT -4%, DT40 TDP1 CPT -27%, IL-1B inflam inh 2, HT1080 IDH1KD tx 23% and HT1080NT lethal 19%.
Screening Cc1ccc(CN(C(=O)Cn2nnc3ccccc32)C(C(=O)NCc2ccco2)c2cccs2)cc1 (centres undefined) returned DT40 TDP1 no CPT 23µM*, DT40 TDP1 CPT inconclusive, IL-1B inflam inh -13, HT1080 IDH1KD tx -6% and HT1080NT lethal -9%.
Screening COC(=O)CSc1nnc2n1C(C)(C)Cc1ccccc1-2 returned DT40 TDP1 no CPT 10%, DT40 TDP1 CPT -1%, IL-1B inflam inh -12, HT1080 IDH1KD tx 5% and HT1080NT lethal 9%.
COc1ccc(CC(N)c2csc(NC(=O)c3cccs3)n2)cc1 (centres undefined) was read as DT40 TDP1 no CPT 23µM*, DT40 TDP1 CPT 18µM*, IL-1B inflam inh -19, HT1080 IDH1KD tx -21% and HT1080NT lethal -27%.
`O=C(NCc1cccs1)c1csc(COCCO)n1` gave DT40 TDP1 no CPT -1%, DT40 TDP1 CPT 4%, IL-1B inflam inh 6, HT1080 IDH1KD tx 14% and HT1080NT lethal inconclusive.
CCCCN1CC(COCc2ccccc2)Oc2cccc(OCCN3C(=O)[C@@H]4[C@H](C3=O)C3C=C[C@H]4C3)c2S1(=O)=O (some centres undefined) was read as DT40 TDP1 no CPT inconclusive, DT40 TDP1 CPT inconclusive, IL-1B inflam inh 9, HT1080 IDH1KD tx -30% and HT1080NT lethal inconclusive.
For Nc1nnc(CC(=O)NCc2ccccc2)s1 the results were DT40 TDP1 no CPT -2%, DT40 TDP1 CPT 4%, IL-1B inflam inh 1, HT1080 IDH1KD tx 11% and HT1080NT lethal 18%.
Screening CCCCc1ccc(NC(=O)C(=O)NCCN2CCN(C(=O)c3ccc([N+](=O)[O-])cc3)CC2)cc1 returned DT40 TDP1 no CPT inconclusive, DT40 TDP1 CPT inconclusive, IL-1B inflam inh 26, HT1080 IDH1KD tx -12% and HT1080NT lethal 8%.
For COc1cccc(N=c2oc3cc(O)ccc3cc2C(=O)NCC2CCCO2)c1 (centres undefined) the results were DT40 TDP1 no CPT 21µM*, DT40 TDP1 CPT inconclusive, IL-1B inflam inh -87*, HT1080 IDH1KD tx -25% and HT1080NT lethal -2%.
`Cc1ccc(S(=O)(=O)N2CCC(C(=O)O)CC2)cc1` gave DT40 TDP1 no CPT 1%, DT40 TDP1 CPT -7%, IL-1B inflam inh -4, HT1080 IDH1KD tx -2% and HT1080NT lethal 0%.
Cc1cccc2cc(CN(Cc3ccccc3)Cc3nnnn3Cc3ccccc3)c(=O)[nH]c12 was read as DT40 TDP1 no CPT 13µM* and DT40 TDP1 CPT inconclusive.
For COc1cc2c3c(c1)C(C)=CC(C)(C)N3C(=O)C2=O the results were DT40 TDP1 no CPT 0.82µM*, DT40 TDP1 CPT 0.73µM*, IL-1B inflam inh 0, HT1080 IDH1KD tx 3.3µM* and HT1080NT lethal 10µM*.
Cc1cccc(C)c1N=C1SC(CC(=O)Nc2c(C)cccc2C)C(=O)N1CCc1ccccn1 (centres undefined) was read as DT40 TDP1 no CPT 16µM*, DT40 TDP1 CPT inconclusive, IL-1B inflam inh inconclusive, HT1080 IDH1KD tx -9% and HT1080NT lethal -6%.
For Cc1c2cnn(-c3ccccc3)c(=O)c2c(C)n1CC(=O)N1CCN(c2ccc(F)cc2)CC1 the results were DT40 TDP1 no CPT 15µM* and DT40 TDP1 CPT 21µM*.
For COc1ccccc1N1CCN(S(=O)(=O)c2ccc(Cl)s2)CC1 the results were DT40 TDP1 no CPT -30%, DT40 TDP1 CPT -24%, IL-1B inflam inh 8, HT1080 IDH1KD tx 8% and HT1080NT lethal 9%.
CCOc1ccccc1NC(=O)Cc1coc2ccc(C)cc12 was read as DT40 TDP1 no CPT 16µM*, DT40 TDP1 CPT inconclusive, IL-1B inflam inh 28, HT1080 IDH1KD tx 9% and HT1080NT lethal 6%.
For Cc1nc2cc(C(=O)OCC(=O)NC3CCS(=O)(=O)C3)ccc2n1-c1ccccc1 (centres undefined) the results were DT40 TDP1 no CPT -13%, DT40 TDP1 CPT -2%, IL-1B inflam inh -8, HT1080 IDH1KD tx 17% and HT1080NT lethal 18%.
COc1ccc(/C=C(\C#N)C(=O)C(C)(C)n2cncn2)cc1 was read as DT40 TDP1 no CPT -6%, DT40 TDP1 CPT -5%, IL-1B inflam inh 39, HT1080 IDH1KD tx 6% and HT1080NT lethal 4%.
`CCn1cc(C(=O)NCc2cccnc2)c(=O)c2cc(F)c(N3CCN(C(=O)c4ccco4)CC3)cc21` gave DT40 TDP1 no CPT 21µM*, DT40 TDP1 CPT 21µM*, IL-1B inflam inh -21, HT1080 IDH1KD tx -13% and HT1080NT lethal -1%.
Screening COc1ccc(-n2nnnc2C(c2cccc(OC)c2OC)N2CCN(C/C=C/c3ccccc3)CC2)cc1 (centres undefined) returned DT40 TDP1 no CPT 18µM*, DT40 TDP1 CPT 23µM*, IL-1B inflam inh inconclusive, HT1080 IDH1KD tx inconclusive and HT1080NT lethal inconclusive.
`Nc1c(Cl)ncnc1NCc1cccnc1` gave DT40 TDP1 no CPT inconclusive, DT40 TDP1 CPT -12%, IL-1B inflam inh 36, HT1080 IDH1KD tx 15% and HT1080NT lethal 22%.
O=C(OCc1nc2ccsc2c(=O)[nH]1)c1ccco1 was read as DT40 TDP1 no CPT -1%, DT40 TDP1 CPT -2%, IL-1B inflam inh -9, HT1080 IDH1KD tx 9% and HT1080NT lethal -2%.
CCCC(=O)C1=C(O)C(C(=O)OC)C(C)(C)CC1=Nc1cccc2ccccc12 (centres undefined) was read as DT40 TDP1 no CPT 23µM*, DT40 TDP1 CPT inconclusive, IL-1B inflam inh -4, HT1080 IDH1KD tx inconclusive and HT1080NT lethal inconclusive.
Screening Cn1c(=O)c(C(=O)COC(=O)c2cc(C3CC3)nc3ccccc23)c(N)n(Cc2ccccc2)c1=O returned DT40 TDP1 no CPT 16µM*, DT40 TDP1 CPT 21µM*, IL-1B inflam inh -8, HT1080 IDH1KD tx -11% and HT1080NT lethal -10%.
